Records with an inconclusive call do not appear. Entries that show only a call come without a potency. Activity calls are given as the source filed them. Unless noted, the call rests on the fitted dose curve; in most records, active means well fitted curve in the direction sought with a large enough effect; inconclusive means small, poorly fitted or top-dose-only effect, or another doubt; inactive means no such curve, though single readings can be large; an effect the other way counts as inactive or inconclusive.
Legend:
[1] = molecular target: Thioredoxin reductase 1, cytoplasmic (Rattus norvegicus) (UniProt O89049); experiment: qHTS Assay for Substrates of Mammalian Selenoprotein Thioredoxin Reductase 1 (TrxR1) (AID 488772);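 further: NADPH fluorescence in the first read after selenite addition and not the 8 min delta; series mostly up to about 57 µM; a drop in NADPH fluorescence below the no-compound background marks a TrxR1 substrate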
Procedure, shortened: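 Quantitative HTS in Tris-HCl buffer at pH 7.5 with EDTA and Tween-20, using rat TrxR1, 400 uM NADPH and 400 uM selenite (final). A fall in initial NADPH fluorescence relative to background marked substrate behaviour.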

[2] = molecular target: Thioredoxin reductase 1, cytoplasmic (Rattus norvegicus) (UniProt O89049); experiment: qHTS Assay for Inhibitors of Mammalian Selenoprotein Thioredoxin Reductase 1 (TrxR1) (AID 488773); settings: Potency: inhibition;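 further: drop in NADPH fluorescence over an 8 min run after selenite addition; series mostly up to about 57 µM; nearly all actives have a fitted effect of over 40% in size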
Procedure, shortened: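 Steps: enzyme (90 nM) plus NADPH (400 uM final), 5 min at ~22 deg C; compound added, 15 min; selenite (400 uM final) added; fluorescence followed for 8 min. Concentration-response curves derived from the normalized delta values.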

[3] = molecular target: Flap endonuclease 1 (Homo sapiens) (UniProt P39748); experiment: qHTS Validation Assay for the Inhibitors of Human Flap endonuclease 1 (FEN1) (AID 488816)
Procedure, shortened: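 Readings taken at 0 and 15 min after starting the reaction with 50 nM (final) substrate supplied the signal. Compounds had first sat with 10 nM FEN1 reagent for 15 min at room temperature. Values come from Hill-equation concentration-response fits.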

[4] = molecular target: M-phase phosphoprotein 8 (Homo sapiens) (UniProt Q99549); experiment: qHTS Validation Assay for Inhibitors for MPP8 Chromodomain Interactions with Methylated Histone Tails (AID 488949);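 further: 50 nM MPP8 with 50 nM peptide preformed then compounds added for 30 min; AlphaScreen signal from MPP8 chromodomain bound to biotinylated H3K9me3 peptide; top concentration of the series differs between compounds; nearly all actives have a fitted effect of over 55% in size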
Procedure, shortened: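 Chemiluminescent proximity assay: histidine-tag capture via nickel acceptor beads, biotin peptide via streptavidin donor beads. Protein and peptide each at 50 nM, pH 7.4, with 30 min incubations at room temperature for complex formation, compound exposure and bead binding.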

[5] = molecular target: Thyrotropin receptor (Homo sapiens) (UniProt P16473); experiment: qHTS Assay for Antagonists of the Thyroid Stimulating Hormone Receptor (AID 488980); further: series mostly up to about 58 µM
Procedure, shortened: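 Inhibition of TSH-stimulated cAMP accumulation was quantified by homogeneous time-resolved FRET in TSHR-transfected HEK293 cells. Agonist: TSH, 4 nM final (EC80).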

[6] = molecular target: D(1A) dopamine receptor (Homo sapiens) (UniProt P21728); experiment: HTS Assay for Allosteric Agonists of the Human D1 Dopamine Receptor: Primary Screen for Agonists (AID 488981)
Procedure, shortened: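 Calcium flux in an inducible, force-coupled HEK293 Trex D1 line (overnight at 30 C): agonist mode is the 180 s kinetic read after compound; potentiator mode is the following 180 s read after dopamine at EC20.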

[7] = molecular target: D(1A) dopamine receptor (Homo sapiens) (UniProt P21728); experiment: HTS Assay for Allosteric Agonists of the Human D1 Dopamine Receptor: Primary Screen for Antagonists (AID 488983);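 further: calcium flux response to an EC80 dopamine challenge measured with no-wash dye; nearly all actives have a fitted effect of over 65% in size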
Procedure, shortened: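 Cells are induced with tetracycline and incubated overnight at 30 C, then loaded with calcium dye for 30 to 90 minutes at room temperature. Compound addition is followed by a 180 s read, then an EC80 dopamine addition and another 180 s read.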

[8] = Validation screen for small molecules that induce genotoxicity in human embryonic kidney (HEK293T) cells expressing luciferase-tagged ELG1 (AID 493106)
Procedure, shortened: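 Luminescence from an ELG1-luciferase fusion serves as the read-out, rising when genetic stress elevates ELG1 protein. HEK293T reporter cells (2,000 per well) received 23 nL compound, incubated 16 hr at 37 °C, then ONE-Glo for 30 min at room temperature.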

[9] = molecular target: Thyrotropin-releasing hormone receptor (Homo sapiens) (UniProt P34981); experiment: qHTS for Small Molecule Agonists and Allosteric Enhancers of Human TRH Receptor: Validation Screen for Agonists (AID 493127;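 active means calcium activation more than 3 SD above the typical response in the agonist read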;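 further: intracellular calcium rise by fluo-8 fluorescence before TRH EC20 addition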); settings: TRH receptor agonist cell assay; at 2 µM; stronger effect = higher value
Procedure, shortened: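 Cells 2000/well, 10% FCS, 18 h 33.5C/5% CO2 → fluo-8 Ca dye, RT 30 min–1.5 h → FDSS baseline 10 × 1 s → compound added → 230 cycles (1 s/cycle) agonist mode. TRH controls.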

[10] = Nrf2 qHTS screen for inhibitors: Validation (AID 493153; active means well fitted inhibition curve with a large enough effect in the main read-out, with a control signal flat, not every such curve was filed as active); settings: viability change: measured here: cytotoxicity max response
Procedure, shortened: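 Luminescence from an ARE-firefly luciferase reporter in A549 cells gives Nrf2 inhibition; an earlier CellTiter-Fluor fluorescent read flags cytotoxicity. Cells in 5% FBS OPTI-MEM received compound dilution series for 18-24 h at 37°C.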

[11] = qHTS for Inhibitors of Cell Surface uPA Generation: Validation Assay (AID 493164)
Procedure, shortened: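 RAW 264.7 cells (4000/well) were plated overnight, then exposed for 18 h at 37 C, 5% CO2 to compounds in a 7-point 1:5 titration (2.45 nM–38.3 uM final). Intracellular ATP was read by ATP-Lite luminescence.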

[12] = molecular target: Galactokinase (Homo sapiens) (UniProt P51570); experiment: qHTS Validation Assay for Inhibitors of Human Galactokinase (GALK) (AID 493189)
Procedure, shortened: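 Enzyme activity is inferred from ATP consumption: human GALK phosphorylates galactose (100 uM) using 35 uM ATP for 1 h at room temperature, and luciferase-based Kinase-Glo Plus reports unconsumed ATP.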

[13] = Validation screen for small molecules that induce DNA re-replication in SW480 colon adenocarcinoma cells (AID 504364)
Procedure, shortened: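 250 cells/well; compound pinned in; 48 hr, 37 C, 5% CO2; Hoechst added, 40 min; nuclear fluorescence imaged, 405 ex / 500-530 em; re-replication scored as increase in high-intensity nuclei.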

[14] = molecular target: Peptidyl-prolyl cis-trans isomerase NIMA-interacting 1 (Homo sapiens) (UniProt Q13526); experiment: qHTS Validation Assay to Find Inhibitors of Pin1 (AID 504536; active means well fitted inhibition curve with a large enough effect in the polarisation, with a control signal flat, not every such curve was filed as active; the % refers to the polarisation)
Procedure, shortened: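 Fluorescence polarization competition: compounds (titration) displace HiFluor-488-labeled Pin1-1b peptide from Pin1 (0.3 uM final) in pH 7.5 HEPES buffer with DTT, 10 min at room temperature; %Activity normalized to no-enzyme wells, curves fitted.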

[15] = molecular target: Phosphoglycerate kinase, glycosomal (Trypanosoma brucei brucei) (UniProt P07378); experiment: qHTS Validation Assay to Find Inhibitors of Phosphoglycerate Kinase (AID 504547)
Procedure, shortened: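 Inhibition of the enzyme is judged by a Kinase-Glo Plus luminescent signal following a one-hour incubation at room temperature. Because 1,3-BPG is unstable, it is made in situ by GAPDH at 100nM final; no-PGK wells define the baseline.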

[16] = molecular target: phosphoglycerate mutase (Leishmania major) (UniProt Q4Q090); experiment: qHTS Validation Assay to Find Inhibitors of Phosphoglycerate Mutase (AID 504548); further: series mostly up to about 58 µM
Procedure, shortened: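 Lm PGAM 1.25nM final; 100 mM TEA pH 7.6, 5 mM MgCl2, 0.01% Tween-20; 45 min RT; Kinase-GloPlus, 10 min; end-point luminescence. Enzyme-free wells as negative controls.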

[17] = molecular target: Ubiquitin carboxyl-terminal hydrolase 1 (Homo sapiens) (UniProt O94782); experiment: Inhibitors of USP1/UAF1: Pilot qHTS (AID 504865);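 further: rhodamine fluorescence freed from ubiquitin-rhodamine substrate followed over time; top concentration of the series differs between compounds; nearly all actives have a fitted effect of over 35% in size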
Procedure, shortened: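 Enzyme-free wells gave the negative control, while test wells held 1nM USP1/UAF1 preincubated with compound for 15 min at room temperature. Ub-Rho at 150nM final started the reaction, and fluorescence at 480/540 nm was recorded kinetically.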

[18] = molecular target: Voltage-gated inwardly rectifying potassium channel KCNH2 (Homo sapiens) (UniProt Q12809); experiment: qHTS Assay for Small Molecule Inhibitors of the Human hERG Channel Activity (AID 588834);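 further: potency means the concentration at half of the fitted maximal effect; lower thallium flux fluorescence means stronger hERG block; nearly all actives have a fitted effect of over 50% in size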
Procedure, shortened: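 Blockade is seen as reduced FluxOR thallium-flux fluorescence in U2OS cells expressing hERG from a BacMam construct, in Opti-MEM with 2% FCS. Concentration-response data fitted to the Hill equation for AC50.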

[19] = molecular target: Glutaminase kidney isoform, mitochondrial (Homo sapiens) (UniProt O94925); experiment: qHTS for Inhibitors of Glutaminase (GLS): LOPAC Validation (AID 624146);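 further: glutamate product detected by oxidase and peroxidase coupled Amplex red fluorescence gain; series mostly up to about 46 µM; nearly all actives have a fitted effect of over 60% in size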
Procedure, shortened: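 Read-out is an Amplex red fluorescence increase coupled through glutamate oxidase and HRP, measured before and after 30 min room-temperature incubation. hKGA is in 45 mM KH2PO4 (pH 8.2) with 0.02% Tween-20; glutamine added as 1mM solution.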

[20] = qHTS of Trypanosoma Brucei Inhibitors: LOPAC Validation (AID 624147)
Procedure, shortened: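 Screened from lowest to highest concentration, compounds were pinned into TbPYK/substrate mixtures, and ADP (130 uM final) was added. Plates sat at room temperature for 45 min prior to Kinase-Glo Plus detection by luminescence.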

[21] = molecular target: Glucagon-like peptide 1 receptor (Homo sapiens) (UniProt P43220); experiment: qHTS of GLP-1 Receptor Agonists: LOPAC Validation (AID 624148);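 further: luminescence from a luciferase reporter switched on by cAMP; higher luminescence signal means agonism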
Procedure, shortened: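 Agonism scored as increased luciferase luminescence driven by cAMP in HEK293 clones carrying GLP-1R. Cells settled 12 hours, received compound for 4-6 hr at 37 deg C, 5% CO2, and were read after 12 min detection reagent at RT.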

[22] = qHTS of Nrf2 Activators: LOPAC Validation (AID 624149)
Procedure, shortened: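 Luminescence read-out of ARE-luciferase activation: AREc32_Fluc cells treated with compounds for 24 hr at 37 deg C, then lysed with Steady-Glo for 30 min at room temperature before reading.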

[23] = HTS Assay for Allosteric Antagonists of the Human D2 Dopamine Receptor: Hit Validation in HTRF (AID 624455);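 further: stable D1 dopamine receptor cell line scored for blocking the D1 response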
Procedure, shortened: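 First, antagonism was screened by calcium flux in a force-coupled, inducible Hek293 Trex D2 line challenged with EC80 dopamine. Hits then went into an HTRF assay in cells stably expressing D1, testing inhibition of the D1 response.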

[24] = molecular target: T1, Hexokinase-4 (Homo sapiens) + Glucokinase regulatory protein (Homo sapiens) (UniProt P35557+Q14397); experiment: qHTS assay for inhibitors of recombinant human GCK-GKRP interaction: Diaphorase-coupled assay (AID 743205)
Procedure, shortened: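 Signal derives from resorufin generated by diaphorase, linked to GCK turnover of glucose (5 mM) and ATP (0.4 mM). Enzyme complex was added after a 20-minute compound preincubation and monitored for 30 minutes.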

[25] = molecular target: T1, Hexokinase-4 (Homo sapiens) + Glucokinase regulatory protein (Homo sapiens); experiment: qHTS assay for inhibitors of recombinant human GCK-GKRP interaction: HTRF assay (AID 743207)
Procedure, shortened: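 Titration screening format: recombinant GST-GCK and FLAG-GKRP at 5 nM, S6P at 2 uM, labelled anti-tag antibodies, 60 min at RT, dual-wavelength HTRF readout.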

[26] = qHTS Assay for Identifying Gametocytocidal Compounds (AID 743244);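 further: actives lower the fluorescent signal which means gametocytes are killed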; settings: P. falciparum 3D7 stage III-V gametocytes, alamarBlue, 72 h; max response: stronger effect = lower value
Procedure, shortened: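 P. falciparum 3D7 stage III–V gametocytes (20,000 cells/well) were exposed to compounds for 72 h at 37 °C, 5% CO2. AlamarBlue was then added for 24 h; decreased resorufin fluorescence (Ex 525/Em 598 nm) indicated loss of viability.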

[27] = Natriuretic polypeptide receptor (hNpr1) antagonism - Pilot counterscreen GloSensor control cell line (AID 1347045; calls by dose curve; further: series mostly up to about 38 µM)
Procedure, shortened: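 Luminescence was read before and 20 min after adding 50 uM SNP, which stimulates soluble guanylyl cyclase. The HEK293 cells expressing the GloSensor cGMP sensor had been preloaded with 2% reagent for 2 h and treated with compound.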

[28] = molecular target: Atrial natriuretic peptide receptor 1 (Homo sapiens) (UniProt P16066); experiment: Natriuretic polypeptide receptor (hNpr1) antagonism - Pilot screen (AID 1347049; calls by dose curve;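 further: agonist-evoked cGMP luminescence read 20 min after hNppA addition; series mostly up to about 58 µM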)
Procedure, shortened: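 Readout is cGMP-driven firefly luciferase luminescence in HEK293 cells carrying hNpr1 and a PDE5-domain GloSensor, read before and 20 min after 0.1 nM hNppA stimulation. Cells had 2% substrate reagent for 2 h and test compound for 30 min.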

[29] = molecular target: Atrial natriuretic peptide receptor 2 (Homo sapiens) (UniProt P20594); experiment: Natriuretic polypeptide receptor (hNpr2) antagonism - Pilot subtype selectivity assay (AID 1347050; calls by dose curve)
Procedure, shortened: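 Pilot selectivity screen against hNpr2: HEK293 cGMP-sensor cells are treated with LOPAC1280 compounds, then with hNppC peptide at 1 nM final. The cGMP-driven luminescence change over 20 min at room temperature is the read-out.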

[30] = molecular target: Parathyroid hormone/parathyroid hormone-related peptide receptor (Homo sapiens) (UniProt Q03431); experiment: qHTS for PTHR1 Agonists: Optimization Screen against the NCGC LOPAC library (AID 1347079);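 further: GloSensor cAMP luminescence in HEK-293 GP2 cells expressing human PTHR1 with IBMX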
Procedure, shortened: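 Agonist readout: GloSensor cAMP luminescence, read after 15 min at room temperature. HEK-293-derived GP2 line carries PTHR1; compounds tested as a titration for 1 hr at 37C in presence of IBMX. M-PTH (1-15) served as control.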

[31] = test system: Zika virus NS2B-NS3 protease; experiment: Primary screen GU AMC qHTS for Zika virus inhibitors (AID 1347154); further: nearly all actives have a fitted effect of over 70% in size
Procedure, shortened: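 Fluorogenic AMC-substrate cleavage by noncovalent NS2B-NS3 protease complex (25 nM, pH 8.0 Tris buffer with Tween 20) followed for 15 minutes at room temperature (~20% conversion). Percent inhibition from ex340/em450 signal change, fitted by 4-parameter Hill equation.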

[32] = Validation qHTS assay for inhibitors of Activation Induced Cytidine Deaminase (AID): UDG Counterscreen signal (AID 1347427)
Procedure, shortened: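 Counterscreen read of UDG activity (2 U/mL, 4/3x) in the FRET deamination format with AID (1 uM, 4/3x), DJC20/DJC23 substrates (250 nM, 4x), 4 h at room temperature. NaOH stop, fluorescence at 560 ex/665 em.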

[33] = molecular target: Single-stranded DNA cytosine deaminase (Homo sapiens) (UniProt Q9GZX7); experiment: Validation qHTS assay for inhibitors of Activation Induced Cytidine Deaminase (AID): AID signal (AID 1347429)
Procedure, shortened: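 Fluorescence at 540 nm excitation and 590 nm emission reports ssDNA cytosine deamination by AID, with UDG in the same well. Compound-treated reactions ran 4 hr at room temperature with DJC20/DJC23 substrate, followed by 30 min NaOH treatment.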

T1 sequence (P35557 whole entry, looked up): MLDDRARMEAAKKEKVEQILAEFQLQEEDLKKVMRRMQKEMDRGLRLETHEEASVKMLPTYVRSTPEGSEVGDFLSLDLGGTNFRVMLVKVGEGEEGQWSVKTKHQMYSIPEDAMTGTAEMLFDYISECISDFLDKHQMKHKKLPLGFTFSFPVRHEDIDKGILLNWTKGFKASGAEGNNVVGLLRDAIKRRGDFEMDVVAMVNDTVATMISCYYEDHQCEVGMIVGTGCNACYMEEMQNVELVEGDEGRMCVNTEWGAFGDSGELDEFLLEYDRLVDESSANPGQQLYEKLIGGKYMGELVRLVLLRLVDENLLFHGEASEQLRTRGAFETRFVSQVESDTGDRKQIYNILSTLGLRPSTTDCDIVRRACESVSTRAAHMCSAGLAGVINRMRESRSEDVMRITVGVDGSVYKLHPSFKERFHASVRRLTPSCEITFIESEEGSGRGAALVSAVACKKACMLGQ
T1 sequence (Q14397 whole entry, looked up): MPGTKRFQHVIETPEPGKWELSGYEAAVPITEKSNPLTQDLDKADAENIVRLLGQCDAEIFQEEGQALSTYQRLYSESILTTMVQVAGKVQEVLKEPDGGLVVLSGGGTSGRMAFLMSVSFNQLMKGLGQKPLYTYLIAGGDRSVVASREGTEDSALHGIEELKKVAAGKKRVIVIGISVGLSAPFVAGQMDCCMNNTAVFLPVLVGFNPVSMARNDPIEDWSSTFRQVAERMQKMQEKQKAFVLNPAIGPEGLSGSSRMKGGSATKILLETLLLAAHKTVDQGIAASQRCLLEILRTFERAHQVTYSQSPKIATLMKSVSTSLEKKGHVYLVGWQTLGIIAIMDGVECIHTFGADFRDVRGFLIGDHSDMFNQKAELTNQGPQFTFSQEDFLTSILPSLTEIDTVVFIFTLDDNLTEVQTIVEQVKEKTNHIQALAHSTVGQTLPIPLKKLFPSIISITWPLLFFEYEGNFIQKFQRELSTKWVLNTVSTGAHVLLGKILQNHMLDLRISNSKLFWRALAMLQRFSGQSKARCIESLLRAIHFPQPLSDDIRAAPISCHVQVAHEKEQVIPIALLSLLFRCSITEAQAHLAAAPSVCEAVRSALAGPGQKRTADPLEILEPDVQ
Sequence of M-phase phosphoprotein 8 (Homo sapiens) (Q99549 whole entry, looked up): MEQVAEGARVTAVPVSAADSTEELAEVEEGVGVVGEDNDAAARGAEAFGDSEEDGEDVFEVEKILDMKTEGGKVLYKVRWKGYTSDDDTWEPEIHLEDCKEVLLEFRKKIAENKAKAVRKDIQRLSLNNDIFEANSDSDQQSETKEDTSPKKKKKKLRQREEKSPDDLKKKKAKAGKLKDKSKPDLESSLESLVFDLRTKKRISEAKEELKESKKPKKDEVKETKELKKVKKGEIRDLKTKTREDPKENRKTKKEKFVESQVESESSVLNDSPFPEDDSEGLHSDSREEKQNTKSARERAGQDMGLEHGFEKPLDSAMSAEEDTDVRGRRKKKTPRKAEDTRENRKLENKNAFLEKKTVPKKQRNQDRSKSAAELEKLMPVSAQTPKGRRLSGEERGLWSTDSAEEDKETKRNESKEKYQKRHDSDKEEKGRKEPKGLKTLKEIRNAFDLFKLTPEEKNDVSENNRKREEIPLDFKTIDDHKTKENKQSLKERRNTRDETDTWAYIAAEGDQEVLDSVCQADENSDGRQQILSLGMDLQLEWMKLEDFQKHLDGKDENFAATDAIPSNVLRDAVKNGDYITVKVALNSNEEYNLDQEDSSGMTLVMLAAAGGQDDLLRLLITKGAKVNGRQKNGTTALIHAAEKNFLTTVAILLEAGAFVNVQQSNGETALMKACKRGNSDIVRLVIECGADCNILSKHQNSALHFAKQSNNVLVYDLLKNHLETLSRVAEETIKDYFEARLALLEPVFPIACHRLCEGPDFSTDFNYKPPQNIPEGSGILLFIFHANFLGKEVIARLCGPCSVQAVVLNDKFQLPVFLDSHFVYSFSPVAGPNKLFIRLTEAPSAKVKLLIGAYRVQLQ
Sequence of Thioredoxin reductase 1, cytoplasmic (Rattus norvegicus) (O89049 whole entry, looked up): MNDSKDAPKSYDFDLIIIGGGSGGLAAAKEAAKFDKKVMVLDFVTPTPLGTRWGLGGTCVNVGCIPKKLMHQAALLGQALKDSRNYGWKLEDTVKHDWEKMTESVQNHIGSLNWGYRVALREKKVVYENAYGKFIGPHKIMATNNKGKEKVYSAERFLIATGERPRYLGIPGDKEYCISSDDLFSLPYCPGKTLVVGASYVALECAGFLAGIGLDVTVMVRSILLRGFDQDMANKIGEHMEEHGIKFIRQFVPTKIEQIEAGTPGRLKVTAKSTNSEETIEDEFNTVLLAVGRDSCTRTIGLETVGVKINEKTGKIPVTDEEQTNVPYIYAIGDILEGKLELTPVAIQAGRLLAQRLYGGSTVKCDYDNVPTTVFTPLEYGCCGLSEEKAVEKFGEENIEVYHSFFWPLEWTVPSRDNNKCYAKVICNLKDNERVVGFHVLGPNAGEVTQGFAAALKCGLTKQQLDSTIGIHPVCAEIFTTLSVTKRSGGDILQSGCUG
Sequence of D(1A) dopamine receptor (Homo sapiens) (P21728 whole entry, looked up): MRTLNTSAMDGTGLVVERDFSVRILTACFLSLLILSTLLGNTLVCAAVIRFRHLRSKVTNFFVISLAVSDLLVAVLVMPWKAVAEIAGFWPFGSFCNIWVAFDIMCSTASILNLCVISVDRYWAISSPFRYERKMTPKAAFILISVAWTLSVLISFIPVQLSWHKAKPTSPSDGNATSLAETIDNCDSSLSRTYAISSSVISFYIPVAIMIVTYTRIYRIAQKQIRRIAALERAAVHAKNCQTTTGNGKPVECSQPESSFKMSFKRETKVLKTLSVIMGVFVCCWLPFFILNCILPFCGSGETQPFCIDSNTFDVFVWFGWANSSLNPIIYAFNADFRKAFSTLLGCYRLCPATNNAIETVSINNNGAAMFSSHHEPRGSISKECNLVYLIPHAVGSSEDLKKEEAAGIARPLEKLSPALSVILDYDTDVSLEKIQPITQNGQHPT
Sequence of phosphoglycerate mutase (Leishmania major) (Q4Q090 1-553): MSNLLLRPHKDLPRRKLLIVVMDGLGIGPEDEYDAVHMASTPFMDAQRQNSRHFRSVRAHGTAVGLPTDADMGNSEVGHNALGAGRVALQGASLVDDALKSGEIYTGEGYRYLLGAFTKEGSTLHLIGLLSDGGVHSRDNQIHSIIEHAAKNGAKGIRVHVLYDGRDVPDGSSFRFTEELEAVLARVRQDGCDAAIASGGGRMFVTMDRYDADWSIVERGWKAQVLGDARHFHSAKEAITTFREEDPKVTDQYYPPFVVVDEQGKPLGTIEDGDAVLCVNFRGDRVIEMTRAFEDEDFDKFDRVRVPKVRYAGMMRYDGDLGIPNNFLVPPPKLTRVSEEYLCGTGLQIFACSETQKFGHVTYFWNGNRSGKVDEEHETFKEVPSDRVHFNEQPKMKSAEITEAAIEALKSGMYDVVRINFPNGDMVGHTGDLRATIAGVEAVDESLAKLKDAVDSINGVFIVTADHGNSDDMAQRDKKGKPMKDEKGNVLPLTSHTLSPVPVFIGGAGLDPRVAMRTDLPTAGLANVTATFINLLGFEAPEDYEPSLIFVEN
Sequence of Phosphoglycerate kinase, glycosomal (Trypanosoma brucei brucei) (P07378 whole entry, looked up): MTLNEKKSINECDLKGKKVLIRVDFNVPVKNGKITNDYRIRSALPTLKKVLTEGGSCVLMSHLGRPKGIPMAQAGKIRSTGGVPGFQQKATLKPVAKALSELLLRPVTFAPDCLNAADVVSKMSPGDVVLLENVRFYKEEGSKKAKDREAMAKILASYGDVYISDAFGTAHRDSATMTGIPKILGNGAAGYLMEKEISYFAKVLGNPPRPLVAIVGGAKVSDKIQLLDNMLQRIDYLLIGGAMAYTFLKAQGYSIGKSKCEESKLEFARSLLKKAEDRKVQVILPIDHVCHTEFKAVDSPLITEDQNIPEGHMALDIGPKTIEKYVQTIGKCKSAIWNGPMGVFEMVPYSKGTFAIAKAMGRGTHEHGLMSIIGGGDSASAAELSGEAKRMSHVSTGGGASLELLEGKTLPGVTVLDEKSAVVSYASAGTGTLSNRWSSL
Sequence of Parathyroid hormone/parathyroid hormone-related peptide receptor (Homo sapiens) (Q03431 whole entry, looked up): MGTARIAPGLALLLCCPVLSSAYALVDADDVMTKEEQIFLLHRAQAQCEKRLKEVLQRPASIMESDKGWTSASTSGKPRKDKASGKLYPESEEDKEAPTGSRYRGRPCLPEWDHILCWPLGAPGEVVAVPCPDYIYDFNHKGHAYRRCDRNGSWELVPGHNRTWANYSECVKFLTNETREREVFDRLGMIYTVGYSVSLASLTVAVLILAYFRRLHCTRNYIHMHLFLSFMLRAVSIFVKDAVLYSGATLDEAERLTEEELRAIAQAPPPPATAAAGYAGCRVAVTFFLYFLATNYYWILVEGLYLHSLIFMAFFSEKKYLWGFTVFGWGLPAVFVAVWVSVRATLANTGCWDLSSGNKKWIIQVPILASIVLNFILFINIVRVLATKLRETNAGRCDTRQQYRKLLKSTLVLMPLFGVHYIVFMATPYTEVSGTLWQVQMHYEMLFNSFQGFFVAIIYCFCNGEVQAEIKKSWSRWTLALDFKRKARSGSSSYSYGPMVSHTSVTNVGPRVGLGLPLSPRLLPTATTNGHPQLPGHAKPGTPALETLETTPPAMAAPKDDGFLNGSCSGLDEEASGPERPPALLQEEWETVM
Sequence of Single-stranded DNA cytosine deaminase (Homo sapiens) (Q9GZX7 whole entry, looked up): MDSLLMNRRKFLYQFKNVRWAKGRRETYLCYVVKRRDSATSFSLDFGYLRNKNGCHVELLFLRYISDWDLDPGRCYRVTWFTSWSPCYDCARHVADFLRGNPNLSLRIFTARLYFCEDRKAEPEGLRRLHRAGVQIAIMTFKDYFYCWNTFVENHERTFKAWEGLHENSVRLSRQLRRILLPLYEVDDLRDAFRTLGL
Sequence of Peptidyl-prolyl cis-trans isomerase NIMA-interacting 1 (Homo sapiens) (Q13526 whole entry, looked up): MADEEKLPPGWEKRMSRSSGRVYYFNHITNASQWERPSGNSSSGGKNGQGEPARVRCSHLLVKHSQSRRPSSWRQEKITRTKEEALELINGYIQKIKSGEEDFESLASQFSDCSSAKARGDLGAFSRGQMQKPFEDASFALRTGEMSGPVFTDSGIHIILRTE

C1CCC(N=C(NC23CC4CC(CC(C4)C2)C3)N2CCOCC2)CC1
outcome [1]: inactive | Potency [2]: inactive | Potency [3]: inactive | Potency [4]: inactive | outcome [5]: inactive | outcome [6]: inactive | outcome [7]: inactive | Potency [8]: inactive | activation [9]: 1.31% (inactive) | outcome [10]: inactive | viability change [10]: 4.19% | outcome [11]: inactive | outcome [12]: inactive | outcome [13]: inactive | Potency [14]: inactive | Potency [15]: inactive | outcome [16]: inactive | Potency [17]: inactive | Potency [18]: 11.2 µM (active) | Potency [19]: inactive | outcome [20]: inactive | outcome [21]: inactive | outcome [22]: inactive | outcome [23]: inactive | outcome [24]: inactive | outcome [25]: inactive | max response [26]: 10.5% (inactive) | Potency [27]: inactive | Potency [28]: inactive | Potency [29]: inactive | outcome [30]: inactive | Potency [31]: inactive | outcome [32]: inactive | Potency [33]: inactive

— PubChem BioAssay (NCATS)
